# Tau fibril FP: inhibitors of human tau fibril formation; P10636; K18 P301L tau heparin fibrillization, Alexa594 FP, 6 h; Potency, µM (series often up to 57.7 µM), without a hit: at the highest dose activity, negative = inhibition, actives largely listed as inhibitors; 0.39% of 280,000 active; also: nearly all actives have a fitted effect of over 55% in size
# Target sequence (P10636 561-689 P618L limits assumed): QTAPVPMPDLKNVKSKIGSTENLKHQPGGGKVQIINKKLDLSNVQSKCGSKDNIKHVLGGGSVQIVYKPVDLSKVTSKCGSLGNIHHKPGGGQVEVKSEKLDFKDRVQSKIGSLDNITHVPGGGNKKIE
#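 Quantitative HTS format: compounds meet 15 uM recombinant K18 P301L tau and Alexa 594-tau tracer in 100 mM sodium acetate pH 7; 20 uM heparin triggers fibrillization at 37 C over 6 hr; FP gives the signal.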
# ALDH1A1 block: ALDH1A1 (human) enzyme inhibition; AID 1030; 7.3% of 220,000 active; Purified ALDH1A1, NADH fluorescence, propionaldehyde substrate; Potency, µM (highest dose often 75.3 µM), for the others: at the top dose activity, negative = inhibition, most hits filed as inhibitors; active = well fitted inhibition curve with a large enough effect, not every such curve was filed as active; inconclusive = small, poorly fitted or top-dose-only effect, or another doubt; inactive = no such curve, though single readings can be large or run the other way;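 also: plate controls were no enzyme wells and a reference inhibitor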
# NPSR antag: neuropeptide S receptor (human) antagonism, cAMP | Q6W5P4 | CHO-NPSR cells, cAMP TR-FRET, antagonist mode | Potency, µM (highest dose often 38.3 µM), without a hit: top-dose activity change, negative = inhibition, actives largely listed as inhibitors | 1% of 220,000 active; also: nearly all actives have a fitted effect of over 50% in size
# Target sequence (Q6W5P4 whole entry, looked up): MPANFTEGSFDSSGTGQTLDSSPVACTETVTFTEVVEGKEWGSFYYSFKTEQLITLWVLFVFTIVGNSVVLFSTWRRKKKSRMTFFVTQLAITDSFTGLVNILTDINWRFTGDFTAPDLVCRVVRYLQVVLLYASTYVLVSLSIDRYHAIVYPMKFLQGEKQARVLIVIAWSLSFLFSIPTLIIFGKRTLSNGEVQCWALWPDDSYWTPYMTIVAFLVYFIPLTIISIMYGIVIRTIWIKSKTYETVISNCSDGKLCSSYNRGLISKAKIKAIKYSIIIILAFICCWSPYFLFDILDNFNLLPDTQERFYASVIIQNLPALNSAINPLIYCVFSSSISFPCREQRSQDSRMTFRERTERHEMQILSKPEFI
# Tau fluor cs: counter-screen for tau fibril formation inhibitors | tau K18 P301L Alexa594 fluorescence, heparin fibrillization | Potency, µM (highest dose often 57.7 µM), for inactives: at the highest dose activity change, negative = decrease | 0.93% of 280,000 active; also: nearly all actives have a fitted effect of over 55% in size
#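 Human tau K18 P301L (15 uM unlabeled, 0.24 uM Alexa 594-labeled) in 100 mM sodium acetate pH 7 with 20 uM heparin, 6 hr at 37 C. ThT 30 uM added, 1 hr ambient; Alexa 594 FP and total fluorescence read at 555/632 nm.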
# Tau fibril ThT: blocks human tau fibril formation measured by thioflavin T. P10636. recombinant tau K18 P301L, heparin-induced fibrillization, ThT fluorescence. Potency, µM (highest dose often 57.4 µM), without a hit: at the top dose activity, negative = inhibition, usual class: inhibitors. 2.1% of 270,000 active; also: nearly all actives have a fitted effect of over 55% in size
#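 ThT emission at 510 nm, taken 1 hr after adding 30 uM dye, quantifies aggregates formed when 20 uM heparin acts on human tau K18 P301L for 6 hr at 37 C.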
# HPGD inh: HPGD (human) dehydrogenase inhibition; P15428; purified HPGD, NADH fluorescence kinetic, PGE2 substrate; Potency, µM, without a hit: top-dose activity change, negative = inhibition, actives largely listed as inhibitors; 4.3% of 150,000 active; AID 894; active = well fitted inhibition curve with a large enough effect, not every such curve was filed as active; inconclusive = small, poorly fitted or top-dose-only effect, or another doubt; inactive = no such curve, though single readings can be large or run the other way
#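 20 nM HPGD preincubated 15 min at room temperature with compound in 50 mM Tris-HCl pH 8, 0.01% Tween 20. Started with 1 mM NAD+ and 30 uM prostaglandin E2; NADH fluorescence (360/450 nm) read 5 times over 30-s intervals, last minus first.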
# The depositor's hits bear a star; ? = inconclusive; nt = not tested or not shown; [ ] = dose if it differs, or a comment. An excerpt weighted towards active compounds, which were near 9.5% of everything screened. Unless noted, calls follow the shape of the dose curve; as a rule, active = well fitted curve in the direction sought with a large enough effect; inconclusive = small, poorly fitted or top-dose-only effect, or another doubt; inactive = no such curve, though single readings can be large; an effect the other way counts as inactive or inconclusive. Unless noted, % is scaled to controls: 0 for no effect and ±100 for the full control effect; potency is read from the fitted curve at half-maximal effect.
SMILES,Tau fibril FP,ALDH1A1 block,NPSR antag,Tau fluor cs,Tau fibril ThT,HPGD inh
Cc1cc(Cl)c(S(=O)(=O)N/N=C/c2ccc3c(c2)OCO3)c(Cl)c1,6%,11µM*,-11%[46.1 µM],?,?,-20%
O=C(O)c1ccc(NS(=O)(=O)c2ccsc2C(=O)O)cc1,-2%,8%,nt,1%,-1%,-13%
CCc1nn2c(=O)cc(COC(=O)COc3ccc(OC)cc3)nc2s1,2%,nt,nt,-1%,-1%,nt
Cc1cc(C)c(NC(=O)c2ccc[n+](Cc3ccc([N+](=O)[O-])cc3)c2)c(C)c1,1%,6%,24%,3%,-1%,-4%
O=C(NN=C1CCCCCCC1)c1ccccn1,-9%,-4%,-3%[46.1 µM],-15%,?,nt
CCC/C=C(\CCC)C(NC(=O)c1ccc(C(F)(F)F)cc1)c1ccc(C(F)(F)F)cc1 (centres undefined),4%,-2%,nt,-2%,5%,-3%
COc1ccc(CN(CCC(c2ccccc2)c2ccc(OC(C)C)cc2)C(=O)CCl)cc1OC (centres undefined),12%,10µM*,10µM*,-13%,?,?
O=C(Nc1cc(Cl)ccc1Cl)c1cc(S(=O)(=O)N2CCCc3ccccc32)ccc1F,-15%,nt,nt,-17%,-7%,nt
O=C(Nc1cccc(F)c1)c1ccccc1,0%,2%,1%[46.1 µM],2%,-1%,32µM*
CC(NC1CCCC1)C(=O)Nc1ccccc1-c1ccccc1 (centres undefined),-1%,?,-9%[46.1 µM],0%,-4%,-1%
CC(/C=N/Nc1nnc2c(n1)[nH]c1ccccc12)=C\c1ccco1,-12%,-10%,5%[46.1 µM],?,6.3µM*,-11%
O=S(=O)(Nc1ccc(Cc2ccncc2)cc1)c1cccs1,-3%,10%,-21%[46.1 µM],-10%,-3%,28µM*
O=C(NN1CCN(Cc2ccccc2)CC1)c1ccc(N2CCOCC2)c([N+](=O)[O-])c1,5%,2.2µM*,2%,-1%,-16%,nt
CCc1ccccc1N(CC)C(=O)c1cc2c(s1)-c1ccccc1OC2,-7%,nt,nt,-14%,?,nt
Cc1ccc(Nc2nc(NCc3ccco3)c3ccccc3n2)cc1,-12%,?,-48%,?,-6%,nt
Cc1[nH]c2ccccc2c1/C=N/Nc1ccccn1,7%,?,-30%,16µM*[quencher],10µM*,nt
Cc1nn(-c2ccccc2)c(Cl)c1/C=N/Nc1nncc(=O)[nH]1,-3%,nt,-7%,-8%,-14%,nt
Cc1ccc(S(=O)(=O)Nc2ccc(NC(=O)c3cccs3)cc2)cc1,?,28µM*,-28%,?,-2%,nt
COC(=O)CNC(=O)CCc1nnc(C2(c3ccc(Cl)cc3)CCC2)o1,-10%,8.9µM*,9%,-7%,-9%,nt
CCCCn1c(/C=C/c2ccco2)nc2ccccc21,-3%,?,-23%[46.1 µM],-12%,?,?
CCCN1C(=O)c2ccc(C(=O)NCc3ccco3)cc2C1=O,0%,6.3µM*,-3%[46.1 µM],-7%,-10%,-9%
Cc1ccc(-c2cc(Cc3ccccc3)c(=O)[nH]n2)cc1,-5%,nt,6%,-21%,nt,nt
CCN1C(=O)c2cccc3c(NC(=O)c4ccc(OC)c(OC)c4)ccc1c23,4%,4.5µM*,-21%[46.1 µM],-6%,?,-6%
Nc1ccc2nc(-c3ccccn3)[nH]c2c1,-7%,10%,?,?,25µM*,?
Cc1[nH]n(-c2ccccc2)c(=O)c1C(c1cccc([N+](=O)[O-])c1)c1c(C)[nH]n(-c2ccccc2)c1=O,?,?,-12%,?,?,32µM*
O=C(Cn1c(=O)oc2ccccc21)Nc1ccc(C(=O)O)cc1,0%,nt,nt,-12%,-10%,nt
COCC(C)NS(=O)(=O)c1ccc(OC)cc1 (centres undefined),1%,8%,1%[46.1 µM],-6%,0%,nt
Cc1cc(C)c(OCCOCCN(C)C)c(Br)c1,3%,-3%,15%,2%,2%,-12%

# Compound activity as filed in PubChem.
